According to PubChem BioAssay (EPA / NIEHS):
Values joined by “and” are separate entries in the source; they are usually repeats but may differ in a detail not shown here. Equal entries are not always repeated. Active and inactive are the calls of the source. Rule for the calls: active = hit-call score of the fitted dose curve at least 0.9, where 1 is the maximum; inactive = score below 0.9.

The compounds below were run on CD40, CD40 (gene 958) (assay: BSK_SAg_CD40: BioMAP Diversity Plus: SAg Assay for CD40 Biomarker Activity (AID 2283088)). Details: primary human HUVEC with PBMC; actives raise or lower the signal.
Description: BSK_SAg is a cell-based, multiplexed-readout assay that uses umbilical vein endothelium and peripheral blood mononuclear cells, a human vascular primary cell co-culture, with measurements taken at 24 hours after chemical dosing in a 96-well plate.BSK_SAg_CD40 is one of 10 assay component(s) measured or calculated from the BSK_SAg assay. It is designed to make measurements of enzyme-linked immunosorbent assay, a form of binding reporter, as detected with fluorescence intensity signals by Enzyme-linked immunosorbent assay technology.Data from the assay component BSK_SAg_CD40 was analyzed into 1 assay endpoint. This assay endpoint, BSK_SAg_CD40, was analyzed with bidirectional fitting relative to DMSO as the negative control and baseline of activity. Using a type of binding reporter, gain or loss-of-signal activity can be used to understand changes in the signaling as they relate to the gene CD40. Furthermore, this assay endpoint can be referred to as a primary readout, because this assay has produced multiple assay endpoints where this one serves a signaling function. To generalize the intended target to other relatable targets, this assay endpoint is annotated to the cytokine intended target family, where the subfamily is inflammatory factor.
The levels of cell surface (or secreted, indicated by the prefix "s") biomarker endpoints were measured by ELISA. Overt cytotoxicity to cells in confluent adherent cultures (all systems other than the BT system) was assessed by measuring total protein levels using sulforhodamine B (SRB) staining in parallel cultures at the time of biomarker measurements, indicated as SRB endpoints. For proliferation assays for adherent cell types, individual cell types are cultured at sub-confluence and relative cell numbers quantified by SRB staining at time points optimized for each system (48 h: 3C and CASM3C systems; 72 h: BT and HDF3CGF systems; 96 h: SAg system). SRB was performed by staining cells with 0.1% SRB after fixation with 10% TCA and reading wells at 560 nm.Viability and proliferation of PBMC (T cells) was quantified by Alamar Blue reduction for the SAg and BT systems. For PBMC viability (referred to as PBMC Cytotoxicity within the assay endpoint names), cells were plated (75,000/well in a 96-well plate) and then chemical samples added for 1 h before addition of activators, SEB and TSST-1 (20 ng/mL final concentration each). Cells were incubated for 90 h. Then, Alamar Blue (20 uL/well) (Invitrogen, Cat DAL1100) was added for 6 h, and the plates were read with a fluorescence microplate reader at 546/580 nm (excitation/emission). For PBMC proliferation, cells were plated and activated as above but incubated for only 16 h prior to addition of Alamar Blue. Plates were read after 6 h.

Row | Structure (SMILES) | AC50 | outcome
1 | CCCSP(=O)(OCC)Oc1ccc(Br)cc1Cl (stereo not given) | 31.9 µM (active) | –
2 | CCCCSP(=O)(SCCCC)SCCCC | – | inactive
3 | CSc1nnc(C(C)(C)C)c(=O)n1N | – | inactive
4 | C[N+]1(C)CCCCC1 | – | inactive
5 | CNC(=O)ON=C(C)SC | – | inactive
6 | N#CSCSC#N | 7.73 µM (active) | –
7 | COc1cccc(C(=O)NN(C(=O)c2cc(C)cc(C)c2)C(C)(C)C)c1C | – | inactive
8 | C#CC(C)(C)NC(=O)c1cc(Cl)cc(Cl)c1 | – | inactive
9 | CCOP(=S)(OCC)Oc1ccc([N+](=O)[O-])cc1 | – | inactive
10 | CCNc1nc(Cl)nc(NC(C)(C)C#N)n1 | – | inactive
11 | C#CCC1=C(C)C(OC(=O)C2C(C=C(C)C)C2(C)C)CC1=O (stereo not given) | 26.5 µM (active) | –
12 | CCOP(=O)(NC(C)C)Oc1ccc(SC)c(C)c1 (stereo not given) | – | inactive
13 | COc1cc(OC)nc(Sc2cccc(Cl)c2C(=O)O)n1 | – | inactive
14 | C[Si](Cn1cncn1)(c1ccc(F)cc1)c1ccc(F)cc1 | 27 µM (active) | –
15 | Cc1cc(C2CC2)nc(Nc2ccccc2)n1 | 16.2 µM (active) | –
16 | O=c1ccc(=O)[nH][nH]1 | – | inactive
17 | O=[N+]([O-])c1cc(C(F)(F)F)c(Cl)c([N+](=O)[O-])c1Nc1ncc(C(F)(F)F)cc1Cl | 1.51 µM (active) and 1.86 µM (active) | –
18 | COc1ccc(C(=CC(=O)N2CCOCC2)c2ccc(Cl)cc2)cc1OC | 6.93 µM (active) | –
19 | CCc1cccc(CC)c1N(COC)C(=O)CCl | 20 µM (active) | –
20 | CCC(=NOC/C=C/Cl)C1=C(O)CC(C2CCOCC2)CC1=O (stereo not given) | – | inactive

Row | Structure (SMILES) | AC50 | outcome
21 | S=C1NCCN1 | – | inactive
22 | CCOP(=S)(Oc1cnc(C(C)(C)C)nc1)OC(C)C (stereo not given) | 30.8 µM (active) | –
23 | CSc1nc(NC(C)C)nc(NC(C)C)n1 | – | inactive
24 | CC(COc1ccc(Oc2ccccc2)cc1)Oc1ccccn1 (stereo not given) | – | inactive
25 | CCOP(=O)(OCC)Oc1cc(C)nc(C(C)C)n1 | – | inactive
26 | CCC(=O)Nc1ccc(Cl)c(Cl)c1 | – | inactive
27 | CNc1cnn(-c2cccc(C(F)(F)F)c2)c(=O)c1Cl | 11.7 µM (active) | –
28 | CCC(CC)Nc1c([N+](=O)[O-])cc(C)c(C)c1[N+](=O)[O-] | 20 µM (active) | –
29 | CCCOCC(=Nc1ccc(Cl)cc1C(F)(F)F)n1ccnc1 | 18.1 µM (active) | –
30 | CC[C@H](C)[C@H]1O[C@]2(C=C[C@@H]1C)C[C@@H]1C[C@@H](C/C=C(\C)[C@@H](O[C@H]3C[C@H](OC)[C@@H](O[C@H]4C[C@H](OC)[C@@H](NC)[C@H](C)O4)[C@H](C)O3)[C@@H](C)/C=C/C=C3\CO[C@@H]4[C@H](O)C(C)=C[C@@H](C(=O)O1)[C@]34O)O2 | 3.34 µM (active) | –
31 | CCCCOC(=O)[C@@H](C)Oc1ccc(Oc2ccc(C#N)cc2F)cc1 | – | inactive
32 | CCCOc1nn(C(=O)NS(=O)(=O)c2ccccc2C(=O)OC)c(=O)n1C | – | inactive
33 | COP(=O)(NC(C)=O)SC (stereo not given) | – | inactive
34 | CN(C)C(=O)Nc1cccc(C(F)(F)F)c1 | – | inactive
35 | CC(=NC#N)N(C)Cc1ccc(Cl)nc1 | – | inactive
36 | COP(=O)(OC)SCn1c(=O)oc2cc(Cl)cnc21 | 20 µM (active) | –
37 | CC(Oc1cccc(Cl)c1)C(=O)O (stereo not given) | – | inactive
38 | CSC1=N[C@@](C)(c2ccccc2)C(=O)N1Nc1ccccc1 | 11.4 µM (active) | –
39 | CNC(=O)Oc1cccc2c1OC(C)(C)O2 | – | inactive
40 | CC(C)[C@H](C(=O)O[C@H](C#N)c1cccc(Oc2ccccc2)c1)c1ccc(Cl)cc1 | – | inactive
